Assay outcomes (PubChem)
An excerpt weighted towards active compounds, which were near 2.5% of everything screened.
697 NFkB inh: lowers PMA/ionomycin-induced NF-kB signal in 697 B cells; 697 B-cell NF-kB luciferase reporter, 16 h; 0.33% of 330,000 active; inhibition, % at 4 µM; in the data active means inhibition above about 35%
ANO1 activ: mouse TMEM16A channel activation, primary screen. Q8BHY3. HEK293 TMEM16A/YFP-H148Q/I152L, iodide quench fluorescence; stronger effect = lower value. B-score at 10 µM. 0.3% of 340,000 active. AID 623877;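 active means fluorescence-ratio B-score plate-corrected deviation score at least 3 library SD below zero, with starting fluorescence score within 5 deviations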;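 further: channel opened by trigger with iodide after compound preincubation; score built on the fluorescence ratio of max minus min over baseline; more negative score means more quench and so TMEM16A activation or potentiation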
Target sequence (Q8BHY3 whole entry, looked up): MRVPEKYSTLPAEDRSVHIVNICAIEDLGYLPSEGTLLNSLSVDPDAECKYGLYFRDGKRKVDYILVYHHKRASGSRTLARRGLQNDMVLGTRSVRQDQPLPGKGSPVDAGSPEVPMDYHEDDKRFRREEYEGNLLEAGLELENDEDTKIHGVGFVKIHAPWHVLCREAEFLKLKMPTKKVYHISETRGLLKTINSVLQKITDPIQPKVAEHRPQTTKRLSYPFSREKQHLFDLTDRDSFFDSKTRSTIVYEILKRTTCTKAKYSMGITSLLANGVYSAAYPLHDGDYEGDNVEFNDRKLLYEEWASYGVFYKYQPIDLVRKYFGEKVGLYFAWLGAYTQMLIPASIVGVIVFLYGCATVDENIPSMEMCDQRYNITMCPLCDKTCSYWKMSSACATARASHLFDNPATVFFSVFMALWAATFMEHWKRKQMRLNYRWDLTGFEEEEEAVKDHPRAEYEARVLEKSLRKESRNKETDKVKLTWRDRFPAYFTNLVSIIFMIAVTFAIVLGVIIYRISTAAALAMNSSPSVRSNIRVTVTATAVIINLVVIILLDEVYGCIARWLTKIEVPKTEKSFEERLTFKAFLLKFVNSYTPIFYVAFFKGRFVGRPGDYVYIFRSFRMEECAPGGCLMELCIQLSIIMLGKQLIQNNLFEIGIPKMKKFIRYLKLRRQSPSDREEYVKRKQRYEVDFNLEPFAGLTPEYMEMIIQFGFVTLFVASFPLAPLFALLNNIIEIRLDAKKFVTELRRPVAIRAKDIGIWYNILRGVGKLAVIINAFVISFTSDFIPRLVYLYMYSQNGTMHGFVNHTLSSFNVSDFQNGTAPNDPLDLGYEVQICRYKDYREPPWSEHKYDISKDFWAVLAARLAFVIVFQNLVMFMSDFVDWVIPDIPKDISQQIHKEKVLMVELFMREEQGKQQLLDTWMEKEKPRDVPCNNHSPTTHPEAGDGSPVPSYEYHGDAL
KLF5 inhibitor: kruppel-like factor 5 inhibition; DLD-1 KLF5 promoter-luciferase reporter, luminescence; AID 1700; inhibition, % at 5 µM; 0.23% of 290,000 active;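 active means inhibition above a per-plate limit of that plate's mean compound inhibition plus 3 SD, cut at about 60% in these data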;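 further: higher means less KLF5 promoter-driven luciferase light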
aSyn 5UTR inh: MLPCN primary screen, SNCA 5' untranslated region | 0.82% of 300,000 active | AID 1813 | inhibition, % (tested at 7.5 µM) | alpha-synuclein 5'UTR reporter, inhibitor activity; in the data active means inhibition above about 60%;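 further: H4 neuroglioblastoma cells stably carrying SNCA 5'UTR luciferase fusion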
TMEM16A inh: inhibitors of mouse TMEM16A calcium-activated chloride channel | AID 588511 | HEK293 TMEM16A/YFP iodide influx fluorescence, ionomycin | Q8BHY3 | normalized B-score (activity score, 25-100; higher = stronger inhibition) at 10 µM | 1.2% of 310,000 active;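 active means ratio plate-corrected score three or more library SD toward inhibition, starting fluorescence score within five deviations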;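 further: score derived from kinetic fluorescence span divided by baseline fluorescence per well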
Jurkat NFkB inh: lowers PMA/ionomycin-induced NF-kB signal in Jurkat cells. PMA/ionomycin-induced NF-kB luciferase reporter, luminescence. inhibition, % at 4 µM. 0.53% of 330,000 active. AID 435003; in the data active means inhibition above about 50%
Hits are given with their value; - = inactive; . = no result shown.

SMILES	697 NFkB inh	ANO1 activ	KLF5 inhibitor	aSyn 5UTR inh	TMEM16A inh	Jurkat NFkB inh
CC1CCN(CC(=O)Nc2cccc([N+](=O)[O-])c2)CC1	-	-	-	-	25	-
O=C(NNc1c(Cl)cncc1Cl)c1sccc1Cl	-	-	-	-	-	-
Cc1nn(CC(=O)N(CC(C)C)C2CCS(=O)(=O)C2)c(C)c1[N+](=O)[O-] (stereo unspecified)	-	-	.	.	.	-
C#CCOCCOCCOCCNc1nc(N2CCN(C(=O)[C@H](CC(N)=O)n3cc([C@@H](N)C(C)C)nn3)CC2)nc(N2CCN(C(=O)[C@H](CC(N)=O)n3cc([C@@H](N)C(C)C)nn3)CC2)n1	-	-	.	.	.	-
COc1cc2c(OC(C)=O)c3c(c(-c4ccc5c(c4)OCO5)c2cc1OC)C(=O)OC3	-	-	-	113	-	-
N#C/C(=C/c1ccc(F)cc1)S(=O)(=O)c1ccccc1	-	-	-	-	-	-
CC(=O)N1CCCc2cc(S(=O)(=O)N3CCCC(C)C3)ccc21 (stereo unspecified)	-	-	-	-	-	-
CCOc1ccc(Oc2ccc(S(=O)(=O)N3CCOCC3)cc2N)cc1	-	-	-	-	-	-
CCN1C(=O)[C@H]2[C@@H](c3ccc(-c4ccc(Cl)c(Cl)c4)cc3)N[C@@](Cc3ccccc3)(C(=O)OC)[C@H]2C1=O	-	-	.	-	-	-
O=C(Nc1ncc(Cc2ccc(SC(F)F)cc2)s1)c1ccccc1	-	-	-	68	-	-
COc1ccc(/C=C(\NC(=O)c2ccc(C)cc2)C(=O)NCCCn2ccnc2)cc1OC	-	-	-	-	-	-
COc1ccc(C(=O)NCc2nnc(SCC(=O)NCc3ccco3)o2)cc1	-	-	-	-	-	-
COc1cccc(/C=C2\Oc3cc(OCC(=O)N4CCCC4)ccc3C2=O)c1OC	-	-38	-	-	-	-
CC1=C(C(=O)NC2CCCc3c2cnn3-c2cccc(C)c2C)OCCO1 (stereo unspecified)	.	-	-	-	-	.
COc1cccc(NC(=O)C2CCN(S(=O)(=O)c3ccc4[nH]c(=O)ccc4c3)CC2)c1	-	-	-	-	-	-
N/C(=N/O)c1ccccc1N1CCC(Cc2ccccc2)CC1	-	-	-	-	25	-
CCOc1ccc(S(=O)(=O)Nc2cnc3ccccc3c2)cc1	-	-	-	-	25	-
CCC(C)Sc1ccc([C@H]2N[C@@](CC(C)C)(C(=O)OC)[C@H]3C(=O)N(CC)C(=O)[C@@H]23)cc1 (stereo partly specified)	-	-8.4	.	-	-	-
CN(C)c1ccc(S(=O)(=O)N2CCCCC2)cc1NC(=O)CCNC(=O)c1ccco1	-	-	.	.	.	-
Cc1ccc(C(=O)Nc2cccc(C(F)(F)F)c2)cc1NC(=O)c1nccnc1N	-	-	.	78.5	-	-
O=C(NC(NC(=S)N1CCOCC1)C(Cl)(Cl)Cl)c1ccc(Cl)cc1 (stereo unspecified)	-	-	-	66.1	-	-
O=C(NCC(=O)N(c1ccccc1)C(C(=O)NC1CCCC1)c1ccncc1)c1ccco1 (stereo unspecified)	-	-16	-	-	-	-
CSc1cc(SC)ncn1	.	-	.	.	.	.
CCOc1ccccc1OCCCOc1ccc([N+](=O)[O-])cc1Cl	-	-	-	-	-	-
Cc1ccccc1NC(=S)NNc1ncc(C(F)(F)F)cc1Cl	-	-	-	-	-	-
SMILES	697 NFkB inh	ANO1 activ	KLF5 inhibitor	aSyn 5UTR inh	TMEM16A inh	Jurkat NFkB inh
O=C(c1ccc(N2CCCS2(=O)=O)cc1)N1CCN(c2ccccc2)CC1	-	-	-	-	-	-
CC(C)CC(/C(O)=C(\C#N)c1nc2ccccc2[nH]1)N1C(=O)c2ccccc2C1=O (stereo unspecified)	-	-	-	65	-	-
CCN(CC)CCN1C(=O)C(=O)/C(=C(/O)c2ccc(S(=O)(=O)N3CCOCC3)cc2)C1c1ccccc1 (stereo unspecified)	-	-	-	-	-	-
COc1ccccc1NS(=O)(=O)c1cc(C(=O)NCCC(C)C)ccc1F	-	-9.48	-	-	-	-
COc1ccccc1NS(=O)(=O)c1ccc(C)c(C(=O)NC2CCN(Cc3ccccc3)CC2)c1	-	-	.	.	.	-
Cc1ccc(S(=O)(=O)Nc2nc(-c3ccccc3)cs2)cc1	-	-	-	-	-	-
CC1(C)Cc2c(cnn2-c2ccc(F)cc2)C(NC(=O)CCC(F)(F)F)C1 (stereo unspecified)	-	-	-	-	-	-
CCOCCCNC(=O)C1(O)c2ccccc2NC(=O)N1c1ccc(Cl)cc1 (stereo unspecified)	-	-	-	-	-	-
O=C(CCN1CCN(c2ccccc2)CC1)N/N=C/c1ccccc1O	-	-	-	70.6	-	-
CC(=O)Nc1ccc(C23CC4CC(CC(C4)C2)C3)cc1	-	-	-	-	-	-
N#Cc1c(NC(=O)c2ccccc2Cl)n(Cc2ccccc2)c2nc3ccccc3nc12	.	-	-	.	100	.
CSc1nc2[nH]c(=O)n(O)c(=O)c2n1Cc1ccccc1	.	-	.	.	.	.
COC(=O)c1cc2c(=O)c3ccccc3oc2nc1/C=C/N(C)C	.	-	-	-	-	.
Cc1ccc(C(=O)Nc2cccc(C(F)(F)F)c2)cc1NC(=O)c1cnnc2ccccc12	-	-	.	64.2	-	-
CCCCCn1cnnc1SCC(=O)c1c(N)n(C2CC2)c(=O)[nH]c1=O	-	-	.	.	.	-
COc1ccccc1NC(=O)Cc1nn(C)c(=O)c2ccccc12	-	-	-	-	25	-
O=C(c1cc(-c2ccccc2Cl)nc2ccc(Br)cc12)N1CCN(c2ccccn2)CC1	-	-	-	-	25	-
O=C(NCc1cccnc1)/C(=C\c1ccc(-c2ccc(Cl)c(Cl)c2)o1)S(=O)(=O)c1ccccc1	.	-6.1	-	-	-	.
COc1cccc(/C=C2\Oc3cc(OCC(=O)N4CCCCC4)ccc3C2=O)c1OC	-	-	-	-	-	-
COc1ccc(C(=O)Nc2ccccc2C(=O)N2CCOCC2)cc1OC	-	-	-	-	-	-
CCCC(=O)Nc1ccc(-c2csc(N/N=C\c3ccncc3)n2)cc1	-	-	-	-	-	-
O=C(CCNc1ccc(Br)cc1)c1cccc([N+](=O)[O-])c1	-	-	-	-	-	-
CS(=O)(=O)c1ccc(C(=O)OCc2nnc(-c3ccccc3)o2)cc1[N+](=O)[O-]	.	-46	-	-	.	.
Cc1csc(NC(=O)Cc2nn(C)c(=O)c3ccccc23)n1	-	-	-	-	25	-
CC(C)(C)S(=O)(=O)c1cnc2c(-c3ccc(Cl)cc3)cnn2c1N	-	-	-	-	-	-
SMILES	697 NFkB inh	ANO1 activ	KLF5 inhibitor	aSyn 5UTR inh	TMEM16A inh	Jurkat NFkB inh
CCCCn1c(N)c(N(CC(C)C)C(=O)Cc2ccc(S(=O)(=O)N3CCOCC3)s2)c(=O)[nH]c1=O	.	-7.5	.	.	.	.
COc1cccc(CNC(=O)CCC(=O)N2CCOCC2)c1	-	-	.	.	.	-
CCC(C(=O)OCC(=O)NC1CCS(=O)(=O)C1)c1ccccc1 (stereo unspecified)	-	-	.	-	-	-
Fc1ccccc1NC(=S)NNc1ncc(C(F)(F)F)cc1Cl	-	-	-	-	100	-
O=S(=O)(Nc1ccc(S(=O)(=O)N2CCCCCC2)cc1)c1cccs1	-	-	-	-	-	-
O=C1Nc2ccc(Cl)cc2[C@@](C#CC2CC2)(C(F)(F)F)O1	-	.	-	-	100	-
